According to PubChem BioAssay AID1159580 (chemical genetic matrix, 2015):
Hit rate of the full screen: of about 5,500 compounds, about 2,000 (36%) were called active. Another 18% or so got no clear call; they are omitted. Cut-off read from the data, not from the text of the source: active = normalized growth mostly below about 0.91 (no sharp cut-off); inconclusive = no clear call, values can overlap the other calls; inactive = mostly above about 0.92. The list shows a part of the results.

Test: chemical genetic growth profiling, strain panel (AID 1159580);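 note: tested at 20 µM; growth read once vehicle control cultures reached saturation at 30 °C; 1 = growth at the plate median or of vehicle wells; lower values mean less growth of the strain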
Conditions: S. cerevisiae deletion strains, growth OD

Measured: normalized growth

COc1cc(-c2cc(=O)c3c(O)c(OC)c(OC)c(OC)c3o2)cc(OC)c1OC
inactive: locus YAL021C, strain ccr4, hits give low values 1.01 | locus YAL026C, strain drs2, hits give low values 1.01 | locus YAL030W, strain snc1, hits give low values 1.01 | locus YBL061C, strain skt5, hits give low values 1.01 | locus YBR009C, strain hhf1, hits give low values 1.01 | locus YBR023C, strain chs3, hits give low values 1.01 | locus YBR171W, strain sec66, hits give low values 1.01 | locus YBR231C, strain swc5, hits give low values 1.01 | locus YBR279W, strain paf1, hits give low values 0.998 | locus YCL011C, strain gbp2, hits give low values 1.01 | locus YCL016C, strain dcc1, hits give low values 1.01 | locus YCL061C, strain MRC1, hits give low values 1.03 | locus YCL069W, strain vba3, hits give low values 1.01 | locus YCR088W, strain abp1, hits give low values 1.01 | locus YDL005C, strain med2, hits give low values 1.02 | locus YDL040C, strain nat1, hits give low values 1.01 | locus YDR001C, strain nth1, hits give low values 1.01 | locus YDR069C, strain doa4, hits give low values 1.02 | locus YDR137W, strain rgp1, hits give low values 0.997 | locus YDR159W, strain sac3, hits give low values 1.03 | locus YDR195W, strain ref2 1.02 | locus YDR297W, strain sur2, hits give low values 1.01 | locus YDR334W, strain swr1, hits give low values 1.01 | locus YDR335W, strain msn5, hits give low values 1.03 | locus YDR392W, strain spt3, hits give low values 0.97 | locus YEL003W, strain gim4, hits give low values 1.01 | locus YEL037C, strain rad23, hits give low values 1.01 | locus YEL061C, strain CIN8 (second series), hits give low values 1.01 | locus YER015W, strain faa2, hits give low values 1.01 | locus YER016W, strain bim1, hits give low values 1.02 | locus YER111C, strain swi4, hits give low values 1 | locus YER155C, strain BEM2 (second series), hits give low values 1 | locus YFR010W, strain ubp6, hits give low values 1.01 | locus YGL167C, strain pmr1, hits give low values 1.02 | locus YGL173C, strain kem1, hits give low values 1.01 | locus YGL227W, strain vid30, hits give low values 1.01 | locus YGL240W, strain doc1, hits give low values 1.04 | locus YGL253W, strain hxk2, hits give low values 1 | locus YHR013C, strain ard1, hits give low values 1 | locus YHR027C, strain rpn1, hits give low values 1.01 | locus YHR142W, strain chs7, hits give low values 0.99 | locus YJL092W, strain hpr5, hits give low values 1.02 | locus YJL095W, strain BCK1 (second series), hits give low values 1.01 | locus YJL115W, strain asf1, hits give low values 1.01 | locus YJL129C, strain trk1, hits give low values 1 | locus YJL154C, strain vps35, hits give low values 1.01 | locus YJL164C, strain tpk1, hits give low values 0.999 | locus YJL166W, strain qcr8, hits give low values 1.01 | locus YJL187C, strain SWE1, hits give low values 1.01 | locus YKL160W, strain elf1, hits give low values 1.01 | locus YKR026C, strain gcn3, hits give low values 1.01 | locus YKR091W, strain srl3, hits give low values 1.01 | locus YLL001W, strain dnm1, hits give low values 1.02 | locus YLL026W, hits give low values 1.01 | locus YLL041C, strain sdh2, hits give low values 1.01 | locus YLR027C, strain aat2, hits give low values 1.01 | locus YLR221C, strain rsa3, hits give low values 1 | locus YLR258W, strain gsy2, hits give low values 1.01 | locus YLR262C, strain YPT6 (second series), hits give low values 1.01 | locus YLR320W, strain mms22, hits give low values 1.02 | locus YLR342W, strain FKS1, hits give low values 1.02 | locus YLR357W, strain rsc2, hits give low values 0.994 | locus YLR370C, strain arc18, hits give low values 1.02 | locus YLR384C, strain iki3, hits give low values 1.01 | locus YML120C, strain ndi1, hits give low values 1 | locus YMR058W, strain fet3, hits give low values 1 | locus YMR125W, strain sto1, hits give low values 0.999 | locus YMR129W, hits give low values 1.01 | locus YMR205C, strain PFK2, hits give low values 1.02 | locus YMR231W, strain pep5, hits give low values 1.01 | locus YNL071W, strain lat1, hits give low values 1 | locus YNL209W, strain ssb2, hits give low values 1 | locus YNL248C, strain rpa49, hits give low values 1 | locus YNL322C, strain KRE1 (second series), hits give low values 1.02 | locus YNR049C, strain mso1, hits give low values 1.01 | locus YOR001W, strain rrp6, hits give low values 0.999 | locus YOR070C, strain gyp1, hits give low values 1 | locus YOR080W, strain dia2, hits give low values 1.01 | locus YOR083W, strain WHI5, hits give low values 0.995 | locus YOR106W, strain vam3, hits give low values 1 | locus YOR265W, strain rbl2, hits give low values 1.01 | locus YOR270C, strain vph1, hits give low values 0.99 | locus YOR290C, strain snf2, hits give low values 0.933 | locus YPL051W, strain arl3, hits give low values 1 | locus YPL078C, strain atp4, hits give low values 0.999 | locus YPL106C, strain sse1, hits give low values 1.03 | locus YPL240C, strain hsp82, hits give low values 1.01
